Assay outcomes from PubChem.
An excerpt weighted towards active compounds, which were near 18% of everything screened.
LDHA inh – inhibitors of human lactate dehydrogenase A; P00338; purified LDHA, NADH/diaphorase-resazurin fluorescence; hits give low values; activity change, % (values are at about 110 or 230 µM); hit rate 0.15% among 480,000; AID 1347041; in the data active = activity change below about -30%; inconclusive = mostly about -25% to -30%;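 note: plate controls were DMSO wells for no effect and wells without enzyme for full effect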
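Human LDH5 at 2 nM final in Tris HCl pH 7.4 with 0.06 mM NADH and 0.2 mM pyruvate, reacted 5 minutes at room temperature. Remaining NADH coupled via diaphorase/resazurin; resorufin fluorescence read at 0 and 20 minutes, normalized to enzyme-free and DMSO wells.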
TDP1 cell noCPT – qHTS for Inhibitors of human tyrosyl-DNA phosphodiesterase 1 (TDP1): qHTS in cells in absence of CPT. DT40 Tdp1-/- hTDP1 cells, no CPT, ATP luminescence, 48 h. Potency, µM (series often up to 46.2 µM), inactives show top-dose activity change, negative = growth inhibition, actives largely listed as inhibitors. hit rate 15% among 420,000. AID 686978, 2013; note: potency is the fitted concentration of half-maximal effect; nearly all actives have a fitted effect of over 55% in size
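Compound effects on proliferation are scored in DT40 Tdp1-/-;hTDP1 cells in the absence of CPT. ATP levels (CellTiter-Glo luminescence) are recorded after a ≥48 hr, 37 °C incubation.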
DT40 TDP1 CPT – DT40-hTDP1 cell growth loss with CPT; chicken DT40 Tdp1-/-;hTDP1 cells + 20 nM CPT, ATP luminescence, 48 h; Potency, µM (doses to about 46.2 µM), without a hit: at the highest dose activity change, negative = growth inhibition, actives largely listed as inhibitors; hit rate 12% among 420,000; note: potency is the fitted concentration of half-maximal effect; nearly all actives have a fitted effect of over 55% in size
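Chicken DT40 Tdp1-/- cells stably complemented with human TDP1 were seeded at 400 cells/well in medium containing 20 nM camptothecin, exposed to pin-transferred compounds, and grown at 37 °C for at least 48 hr. Viability was read as ATP luminescence.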
Gal4-VP16 FLuc – Gal4-VP16 reporter inhibition counter-screen | hit rate 3.5% among 310,000 | Potency, µM (highest dose often 53.6 µM), for the others: at the highest dose activity, negative = inhibition, most hits filed as inhibitors | Drosophila S2 Gal4-VP16 UAS-luciferase, luminescence, 20 h;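 note: Gal4-VP16 expression switched on by copper sulfate through the metallothionein promoter; potency is the fitted concentration of half-maximal effect; nearly all actives have a fitted effect of over 50% in size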
RORg inh – blocks mouse ROR gamma transcriptional activity | Potency, µM (doses to about 53.6 µM), without a hit: top-dose activity change, negative = inhibition, usual class: inhibitors | Drosophila S2 Gal4-RORgamma UAS-luciferase reporter, 20 h | hit rate 5.4% among 310,000 | P51450; note: potency is the fitted concentration of half-maximal effect; nearly all actives have a fitted effect of over 60% in size
Target sequence (P51450 whole entry, looked up, the tested form may be a part): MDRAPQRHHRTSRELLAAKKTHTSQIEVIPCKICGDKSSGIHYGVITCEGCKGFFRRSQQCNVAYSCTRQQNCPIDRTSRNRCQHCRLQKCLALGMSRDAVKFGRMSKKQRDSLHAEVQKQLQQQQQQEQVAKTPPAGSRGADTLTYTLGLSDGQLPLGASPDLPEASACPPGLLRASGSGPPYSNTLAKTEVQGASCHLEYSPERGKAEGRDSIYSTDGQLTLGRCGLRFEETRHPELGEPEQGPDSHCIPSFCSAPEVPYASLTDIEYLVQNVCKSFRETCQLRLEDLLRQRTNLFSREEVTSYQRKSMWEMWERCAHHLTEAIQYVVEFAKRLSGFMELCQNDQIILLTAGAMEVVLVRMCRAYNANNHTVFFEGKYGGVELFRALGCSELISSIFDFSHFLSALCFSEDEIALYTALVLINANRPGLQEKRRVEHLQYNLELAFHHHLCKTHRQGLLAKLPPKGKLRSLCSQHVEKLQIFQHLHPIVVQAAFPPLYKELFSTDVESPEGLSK
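Schneider cells (Drosophila), stable Gal4 DBD–ROR gamma + UAS-luc; 1 hr cmpd preincubation; Cu2+ induction 700 uM final; 20 hr ambient; luminescence.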
IL1B secr inh – inflammasome signaling inhibition, IL-1 beta readout | THP-1 LPS/ATP IL-1B secretion, AlphaLISA, 16 h; hits give low values | hit rate 4.7% among 360,000 | activity change, % at 57.5 µM | AID 743279; in the data active = activity change below about -50%; inconclusive = mostly about -30% to -49%
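THP-1 cells pretreated 1 hr with compounds (up to 57.5 uM final), then stimulated with LPS (250 ng/mL final) plus ATP (1.25 mM final); secreted IL-1B measured by AlphaLISA after 16 hr, decreased signal indicating inhibition.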
An asterisk follows results filed as active; ? = inconclusive; nt = no result given; ! = not active in a repeat. Unless noted, calls come from the whole dose curve; as a rule, active = well fitted curve in the direction sought with a large enough effect; inconclusive = small, poorly fitted or top-dose-only effect, or another doubt; inactive = no such curve, though single readings can be large; an effect the other way counts as inactive or inconclusive. Unless noted, % is set by controls: 0 for no effect and ±100 for the full control effect.

SMILES	LDHA inh	TDP1 cell noCPT	DT40 TDP1 CPT	Gal4-VP16 FLuc	RORg inh	IL1B secr inh
COc1ccc2c(CNC3CCCCCC3)c(C(=O)O)n(Cc3cccc(F)c3)c2c1	-9	?	-5%	nt	nt	nt
S=C(NCc1ccc(Cl)cc1Cl)Nc1ccccc1	-17	?	?	6.3µM*	7.1µM*	-1
Cc1cc(C(=O)N2CCN(c3ccccc3)CC2)c(C)o1	2	-6%	0%	3%	22%	-6
COCC(C)n1c(SCc2nc(N)nc(Nc3ccccc3C)n2)nc2ccccc2c1=O (stereo unspecified)	-1	?	16µM*	3%	15%	?
Cc1ccc(-c2cc(C(=O)N3CCN(c4cccc(C(F)(F)F)c4)CC3)c3ccccc3n2)s1	13	nt	nt	nt	nt	nt
CC(C)CN(C(=O)COC(=O)C12CC3CC(CC(O)(C3)C1)C2)c1c(N)n(Cc2ccccc2)c(=O)[nH]c1=O	-12	-4%	6%	nt	nt	-13
Cn1c(Oc2ccc(Cl)c(Cl)c2)c(C#N)c(=O)n(C)c1=O	2	nt	nt	nt	nt	nt
CCc1oc(C(=O)OC)cc1CSC(=N)N	-5	?	?	-15%	35%	-87*
CC(NC(=O)CC12CC3CC(CC(C3)C1)C2)C12CC3CC(CC(C3)C1)C2 (stereo unspecified)	7	nt	nt	nt	nt	nt
COc1ccccc1C(=O)/C=C/c1cccc(OC)c1OC(F)F	0	nt	nt	nt	nt	nt
CN(C)C(=O)COc1ccc(NC(=O)c2nn(C)c(=O)c3ccccc23)cc1	3	nt	nt	nt	nt	nt
O=C(Nc1ccc2ccccc2c1)c1ccccc1O	6	10µM*	13µM*	?	?	-69*
CC1Sc2ccc(S(=O)(=O)CCC(=O)N3CCN(c4ccccc4)CC3)cc2NC1=O (stereo unspecified)	-5	-21%	?	-10%	12%	2
Cc1cc(=O)oc(C)c1C(=O)Nc1ccc(OC(F)(F)F)cc1	3	nt	nt	nt	nt	nt
O=C(CSc1nnc(-c2ccco2)n1-c1ccccc1)N1CCN(C(=O)c2ccco2)CC1	-4	23µM*	?	-7%	-20%	?
COC[C@H]1CCCN1c1ccc2c(c1)O[C@H](COCc1ccccc1)CN([C@H](C)c1ccccc1)S2(=O)=O	6	18µM*	?	nt	nt	49
CCOC(=O)c1sc2nc(SC)nc(-c3ccc(Cl)cc3)c2c1N	1	15µM*	21µM*	-4%	5%	-3
COc1cc(C2C(C#N)=C(N)Oc3c2ccc2ccccc32)ccc1OCC(=O)Nc1ccccc1C (stereo unspecified)	7	26µM*	21µM*	0%	-4%	-2
CN(Cc1cn(Cc2ccccc2)nc1-c1ccc2c(c1)OCO2)Cc1nccn1C	-10	?	?	2%	13µM*	?
Cc1cccc(-n2cc(-c3ccccc3)c3c(NC4CCCC4)ncnc32)c1	1	16µM*	?	nt	nt	nt
O=C(NC(C(=O)N/N=C/c1c2ccccc2cc2ccccc12)c1n[nH]c(=O)c2ccccc12)c1ccccc1 (stereo unspecified)	0	10µM*	8.2µM*	-2%	14%	?
CCN(c1ccc(OC)cc1)S(=O)(=O)c1nnc(NC(=O)c2ccccc2C)s1	-2	-28%	?	nt	nt	nt
CCOc1ccc(Nc2oc(-c3ccc(OCC)cc3)nc2C#N)cc1	11	nt	nt	nt	nt	nt
OC1CCC(Nc2ccn3nc(-c4cccc(Cl)c4)cc3n2)CC1 (stereo unspecified)	-4	?	?	nt	nt	14
COc1ccc(C)cc1-n1ccnc1SCC(=O)Nc1nc2ccccc2s1	5	nt	nt	nt	nt	nt
SMILES	LDHA inh	TDP1 cell noCPT	DT40 TDP1 CPT	Gal4-VP16 FLuc	RORg inh	IL1B secr inh
COC(=O)c1ccc(C(=O)OC)c(NC(=O)COc2ccc(OC)cc2)c1	-8	nt	nt	nt	nt	nt
Cc1ccc(C(=O)Nc2ccc3oc(-c4ccccc4C)cc(=O)c3c2)cc1	-5	nt	nt	nt	nt	nt
CCOC(=O)c1c(NC(=S)Nc2ccc(F)cc2)sc2c1CCC2	0	-10%	-17%	?	10µM*	12
NC(=O)c1sc2nc3c(cc2c1N)CCCCCC3	-3	?	?	?	11%	-97*
O=C(COc1cccc2ccccc12)N1CCN(c2ccccc2)CC1	-1	?	?	0%	?	-10
COc1ccc(CN2CCCC(CO)(Cc3ccc(F)cc3)C2)c(OC)c1OC (stereo unspecified)	-1	?	15µM*	-2%	-9%	-16
OCCn1ccc(-c2ccccc2OCc2ccc(F)cc2)n1	-2	21µM*	?	-7%	9%	-8
CN(C)c1ccc(-c2csc(C(O)c3ccc(F)c(F)c3)n2)cc1 (stereo unspecified)	11	15µM*	16µM*	nt	nt	-15
COc1cc(S(=O)(=O)NC2CCCCC2C)ccc1-n1cnnn1 (stereo unspecified)	-5	?	-18%	-9%	?	31
CNCc1ccc(OCc2cccc(Cl)c2)c(OC)c1	12	nt	nt	nt	nt	nt
O=C1C(O)CC2c3ccccc3CC3(CCCC3)N12 (stereo unspecified)	2	-20%	?	1%	24%	15
COc1cccc(NC(=O)CSc2ncc(S(=O)(=O)c3ccc(C)c(C)c3)c(=O)[nH]2)c1	-4	nt	nt	nt	nt	nt
Cc1ccc2nc(Cl)c3cc(C(=O)N4CCCCC4C)sc3c2c1 (stereo unspecified)	-1	23µM*	?	nt	nt	nt
O=C(CSc1nnnn1C1CCCCC1)N1CCN(C(=O)c2ccco2)CC1	1	-13%	-11%	7.9µM*	3.2µM*	-11
COc1cccc(Nc2nnc(-c3cc4ccc(O)cc4oc3=O)s2)c1	-9	23µM*	?	nt	nt	nt
O=C(CCC(=O)c1ccc2ccccc2c1)NC1CCCCCC1	7	nt	nt	nt	nt	nt
Cc1ccc(-n2nc(CO)c(C(=O)NCC(c3ccccc3)c3ccccc3)n2)cc1	-14	?	?	nt	nt	nt
CCN(CC)S(=O)(=O)c1ccc(C)c(NCc2ccc(C#N)cc2)c1	2	nt	nt	nt	nt	nt
COc1ccc(Cl)cc1NS(=O)(=O)c1cc(-c2n[nH]c(=O)c3c2CCCC3)ccc1C	-2	nt	nt	nt	nt	nt
COc1ccc(-c2noc(-c3ccccc3F)n2)cc1	2	-3%	-10%	?	?	-1
CN1CCN(C2=Cc3ccccc3Sc3cc(F)c(F)cc32)CC1	2	?	?	7.9µM*	7.9µM*	-62*
Cc1ccc(NC(=O)CSc2ccccc2)cc1S(=O)(=O)N1CCOCC1	2	?	?	nt	nt	-1
COc1ccc(-c2ccc3c(N)c(C(=O)c4ccc(OC)c(OC)c4)sc3n2)cc1	-15	9.2µM*	9.2µM*!	?	7%	2
Clc1ccc(Nc2nc(Nc3ccc(Cl)cc3)nc(N3CCOCC3)n2)cc1	-6	?	?	nt	nt	nt
Cc1cc(C)cc(N=c2c([N+](=O)[O-])nn(-c3cccc(Cl)c3)n2O)c1	-1	?	11µM*	2%	-24%	-1
CCCc1cc(=O)oc2cc(C)cc(OCC(=O)NCCN3CCOCC3)c12	-4	9%	-17%	2%	-4%	-19
